For 9 sequences, binding signal results are on record in article PMC8384837, “Expanding the binding specificity for RNA recognition by a PUF domain”.

What all share (assay): yeast three-hybrid, YBZ-1, SC-Leu-His + 0.5 mM 3-AT, 4 days
Common to all, as to conditions: tags: N-Gal4 AD-HA kept; label: inside an RPR1-promoter hybrid RNA with tandem MS2 sites; ssRNA

One experiment concerns the target PUM1 PUF domain R5-WHL (Homo sapiens, UniProt Q14671 828-1176, C1007W;R1008H;Q1011L). Summed up: (§1)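 The interaction score is the log change in variant frequency from input to selection. Scores were computed in log2 with a pseudocount of 1 for absent variants, using Illumina sequencing of PCR-amplified repeat regions. The input came from four days on SC-Leu and the selection from four days on SC-Leu-His + 0.5 mM 3-AT. The cells were strain YBZ-1 (LexA–MS2 coat fusion, HIS3 reporter) co-expressing Pumilio-1 PUF domain libraries and matching RNA elements from a centromeric plasmid.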

The target in the next experiment is PUM1 PUF domain R5-GRW (Homo sapiens, UniProt Q14671 828-1176, C1007G;Q1011W). In short, it runs like this:
as §1

Another experiment has as its target PUM1 PUF domain R2-LLY (Homo sapiens, UniProt Q14671 828-1176, N899L;Y900L;Q903Y). Summed up:
as §1

For a further experiment, the target named is PUM1 PUF domain R1-KGE (Homo sapiens, UniProt Q14671 828-1176, S863K;R864G;Q867E). In short, it runs like this: as §1
A further experiment addresses PUM1 PUF domain R1-RAN (Homo sapiens, UniProt Q14671 828-1176, S863R;R864A;Q867N). In short, it runs like this: as §1
The target in another experiment is T1, PUM1 PUF domain R6-SWV (Homo sapiens, UniProt Q14671 828-1176, N1043S;Y1044W;Q1047V).
T1 sequence: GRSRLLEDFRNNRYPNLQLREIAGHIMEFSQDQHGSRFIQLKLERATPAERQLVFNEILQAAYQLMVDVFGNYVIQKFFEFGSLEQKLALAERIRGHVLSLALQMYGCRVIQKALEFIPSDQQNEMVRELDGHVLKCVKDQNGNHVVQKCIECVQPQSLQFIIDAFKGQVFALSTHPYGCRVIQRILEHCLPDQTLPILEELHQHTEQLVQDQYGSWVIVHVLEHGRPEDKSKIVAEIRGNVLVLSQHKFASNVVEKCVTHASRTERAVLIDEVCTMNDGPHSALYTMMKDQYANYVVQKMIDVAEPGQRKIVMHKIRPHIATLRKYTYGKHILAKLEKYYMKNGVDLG
In short, it runs like this:
as §1

The target in the next experiment is T2, PUM1 PUF domain R6-WWS (Homo sapiens, UniProt Q14671 828-1176, N1043W;Y1044W;Q1047S).
T2 sequence: T1 sequence with S216W, V220S
In short, it runs like this: as §1

A further experiment has as its target T3, PUM1 PUF domain R6-MWG (Homo sapiens, UniProt Q14671 828-1176, N1043M;Y1044W;Q1047G).
T3 sequence: T1 sequence with S216M, V220G
In short, it runs like this: as §1

For the next experiment, the target named is PUM1 PUF domain R4-CRL (Homo sapiens, UniProt Q14671 828-1176, N971C;H972R;Q975L). In short, it runs like this:
as §1

The next experiment addresses T4, PUM1 PUF domain R6-LWA (Homo sapiens, UniProt Q14671 828-1176, N1043L;Y1044W;Q1047A).
T4 sequence: T1 sequence with S216L, V220A
Summed up: as §1

Substitutions are numbered along the chain they refer to.

As to “GGCUAGAACUAGUGGAUCCCCCGGCGCCCGGCGGCUCGAGCCCGGGUAAGUGUGAAUAGUCUGCAUGCCGCCGGGCGCCAUGCCUGCAGGUCGACUCUAGAAAACAUG”, the binding signal with PUM1 PUF domain R5-WHL was 7.53 log2 enrichment (interaction score).

Turning to “GGCUAGAACUAGUGGAUCCCCCGGCGCCCGGCGGCUCGAGCCCGGGUAAGUGUUAAUAGUCUGCAUGCCGCCGGGCGCCAUGCCUGCAGGUCGACUCUAGAAAACAUG”, the binding signal with PUM1 PUF domain R5-GRW is 4.05 log2 enrichment (interaction score).

As for “GGCUAGAACUAGUGGAUCCCCCGGCGCCCGGCGGCUCGAGCCCGGGUAAGUGUCAAUAGUCUGCAUGCCGCCGGGCGCCAUGCCUGCAGGUCGACUCUAGAAAACAUG”, the binding signal with PUM1 PUF domain R5-WHL was 2.9 log2 enrichment (interaction score).

On to “GGCUAGAACUAGUGGAUCCCCCGGCGCCCGGCGGCUCGAGCCCGGGUAAGUGUAAAGAGUCUGCAUGCCGCCGGGCGCCAUGCCUGCAGGUCGACUCUAGAAAACAUG”, for which, in the experiment with PUM1 PUF domain R2-LLY, the binding signal was 2.22 log2 enrichment (interaction score).

With “GGCUAGAACUAGUGGAUCCCCCGGCGCCCGGCGGCUCGAGCCCGGGUAAGUGUAAAUGGUCUGCAUGCCGCCGGGCGCCAUGCCUGCAGGUCGACUCUAGAAAACAUG”, in the experiment with PUM1 PUF domain R1-KGE, the binding signal was 1.9 log2 enrichment (interaction score).

“GGCUAGAACUAGUGGAUCCCCCGGCGCCCGGCGGCUCGAGCCCGGGUAAGUGUAAAUUGUCUGCAUGCCGCCGGGCGCCAUGCCUGCAGGUCGACUCUAGAAAACAUG”: the figures for the binding signal in the experiment with PUM1 PUF domain R1-KGE and with PUM1 PUF domain R1-RAN were 4.18 log2 enrichment (interaction score) and 3.21 log2 enrichment (interaction score), respectively.

Consider “GGCUAGAACUAGUGGAUCCCCCGGCGCCCGGCGGCUCGAGCCCGGGUAAGUGUAAAUAGUCUGCAUGCCGCCGGGCGCCAUGCCUGCAGGUCGACUCUAGAAAACAUG”, for which the binding signal is 1.05 log2 enrichment (interaction score) with PUM1 PUF domain R6-SWV; 3.36 log2 enrichment (interaction score) with PUM1 PUF domain R6-WWS; 3.83 log2 enrichment (interaction score) in the experiment with PUM1 PUF domain R6-MWG; 5.64 log2 enrichment (interaction score) with PUM1 PUF domain R4-CRL; 2.31 log2 enrichment (interaction score) with PUM1 PUF domain R5-GRW; 4.92 log2 enrichment (interaction score) in the experiment with PUM1 PUF domain R6-LWA.

For “GGCUAGAACUAGUGGAUCCCCCGGCGCCCGGCGGCUCGAGCCCGGGUAAGUGAAAAUAGUCUGCAUGCCGCCGGGCGCCAUGCCUGCAGGUCGACUCUAGAAAACAUG”, the binding signal in the experiment with PUM1 PUF domain R6-SWV was 2.26 log2 enrichment (interaction score); in the experiment with PUM1 PUF domain R6-LWA, 3.04 log2 enrichment (interaction score).

“GGCUAGAACUAGUGGAUCCCCCGGCGCCCGGCGGCUCGAGCCCGGGUAAGUGUAAAUCGUCUGCAUGCCGCCGGGCGCCAUGCCUGCAGGUCGACUCUAGAAAACAUG”: the binding signal with PUM1 PUF domain R1-RAN was 3.89 log2 enrichment (interaction score).
